Experimental data from PubChem BioAssay (NCI).
Where “and” joins values, the source holds several entries; their conditions need not be identical. Identical values can stand only once. About 79,000 compounds went through this panel and 15% of them were active in at least one assay; those are over-represented in the sample as a whole. Calls of active or inactive are those of the source. Rule as the data show it: active = growth inhibition above about 70%; inactive = the rest.

Assays:
[1] = NCI Yeast Anticancer Drug Screen. Data for the rad50 strain (AID 155);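 also: 0% = growth of vehicle-only cultures of the same strain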; details: S. cerevisiae rad50 strain growth inhibition, hits give high values; at 50.0 µM unless noted
Method in brief: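 Yeast carrying a defined DNA repair defect were exposed to test compounds, and growth was compared with vehicle-treated controls to give percent inhibition.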

[2] = NCI Yeast Anticancer Drug Screen. Data for the mec2-1 strain (AID 157); details: S. cerevisiae mec2-1 strain, hits give high values; at 50.0 µM unless noted
Method in brief: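 Readout is yeast growth inhibition, normalised to vehicle-treated controls, in the mec2-1 strain exposed to compound.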

[3] = NCI Yeast Anticancer Drug Screen. Data for the sgs1 mgt1 strain (AID 161);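 also: 0% = growth of cultures given vehicle only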; details: S. cerevisiae sgs1 mgt1 strain, hits give high values; at 50.0 µM unless noted
Method in brief: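 Yeast cells carrying a defined DNA-repair defect were exposed to test compounds. Growth inhibition was measured relative to vehicle-treated controls.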

[4] = NCI Yeast Anticancer Drug Screen. Data for the cln2 rad14 strain (AID 165);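 also: 0% = growth equal to vehicle treated cultures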; details: S. cerevisiae cln2 rad14 strain, hits give high values; at 50.0 µM unless noted
Method in brief: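 Relative to vehicle controls, growth inhibition of compound-treated cln2 rad14 yeast was recorded.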

[5] = NCI Yeast Anticancer Drug Screen. Data for the bub3 strain (AID 167); details: S. cerevisiae bub3 mutant strain, hits give high values; at 50.0 µM unless noted
Method in brief: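 Compounds were applied to a genetically altered yeast strain carrying a cell-cycle control defect. Growth inhibition was scored against vehicle-treated controls.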

[6] = NCI Yeast Anticancer Drug Screen. Data for the mlh1 rad18 strain (AID 175); details: S. cerevisiae mlh1 rad18 strain growth inhibition, hits give high values; at 50.0 µM unless noted
Method in brief: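 Test agents were incubated with a yeast strain of defined genotype (DNA damage repair defect). Inhibition of growth was derived by comparison with vehicle-exposed cultures.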

Measured: growth inhibition

c1ccc2nn(C3CCCO3)nc2c1 (stereo not drawn)
inactive: [1] 0.75% | [2] -16.5% | [3] -21.9% | [4] -29.4% | [5] 3.15% | [6] -43.5%

O=C1CSC(c2ccc(O)cc2)N1c1nncs1 (stereo not drawn)
inactive: [1] 0.4% | [2] -0.75% | [3] 16.8% | [4] -0.55% | [5] 5.6% | [6] 11.9%

CNCCCn1c2ccccc2c2c3c(c(-c4ccsc4)cc21)C(=O)NC3=O
inactive: [1] -1.75% | [2] -8.7% | [3] -19.9% | [4] -4.3% | [5] -7.8% | [6] -40.5%

O=C(CC(=O)c1cc(Cl)ccc1O)c1ccc2ccccc2n1
inactive: [1] -0.35% | [2] 13.2% | [3] 18.8% | [4] -21.8% | [5] -2.85% | [6] 22.4%

CCCCCC(=O)OC(c1ccc(Cl)cc1)c1ccc(Cl)cc1
inactive: [1] -5.2% | [2] -26.2% | [3] 5.5% | [4] 12.6% | [5] 26.8% | [6] 5.3%

O=C1OCC/C1=C/c1ccc(N=Nc2c(O)ccc3ccccc23)cc1
inactive: [1] 2.4% | [2] -6.05% | [3] 11.1% | [4] 5.5% | [5] 11.7% | [6] 7.05%

Cc1cc(N(CCC#N)CCC#N)ccc1/C=C1/CN(N2C(=O)/C(=C/c3ccc(N(CCC#N)CCC#N)cc3C)N=C2c2ccccc2)C(c2ccccc2)=N1
inactive: [1] -2.7% | [2] -25.4% | [3] -22.6% | [4] 5.6% | [5] -28.8% | [6] -11.1%

FC(F)(F)C1CCCCC1[Si](C1CCCCC1C(F)(F)F)C1CCCCC1C(F)(F)F (stereo not drawn)
inactive: [1] 32.8% | [2] -11.2% | [3] 13.7% | [4] 10.5% | [5] -5.55% | [6] 5.7%

CN(C)CC1CCCCCC(CN(C)C)C1=O (stereo not drawn)
inactive: [1] -17.9% and 38% | [2] 8.3% and 2.75% | [3] -1.85% and 25.9% | [4] 0.45% and -28.4% | [5] -10.4% and -1.65% | [6] 16.8% and 12.9%

Cc1cccc(C)c1NS(=O)(=O)c1ccc(Cl)cc1
active: [1] 91.8% | [2] 84.4% | [4] 91.7% | [5] 94% | [6] 90.4%
inactive: [3] 68.7%

Cc1ccc(S(=O)(=O)OC2C(OCc3ccccc3)OC(CO)C2O)cc1 (stereo not drawn)
inactive: [1] -6% | [2] 6.65% | [3] -9.2% | [4] 15.3% | [5] -0.6% | [6] -9.15%

CCCCC/C([O-])=C1/C(=O)N(c2ccccc2)N=C1C.CCCCC/C([O-])=C1/C(=O)N(c2ccccc2)N=C1C.[Cu+2]
inactive: [1] 2.1% | [2] 0.75% | [3] -13.7% | [4] -6.1% | [5] -2.75% | [6] 7.75%

Cc1ccc2c(c1)C(C(=O)N[C@@H]1C(=O)N3[C@@H]1SC(C)(C)[C@@H]3C(=O)O)OCCC2 (stereo partly drawn)
inactive: [1] -5.1% | [2] -12.3% | [3] 16.2% | [4] 2.45% | [5] 0.65% | [6] -68.4%

O=CC[C@]12CC(=O)OC(C=CC13OCCO3)C2
inactive: [1] 6.55% | [2] -9.4% | [3] -16.7% | [4] 17.6% | [5] 13.4% | [6] 9.05%

CN1C2=NC(=O)NC(=O)C23OC3c2ccccc21 (stereo not drawn) (tested in a mixture with another compound)
inactive: [1] 6.35% | [2] 12% | [3] -0.45% | [4] 14.7% | [5] 1.75% | [6] 18.9%

Nc1nc(Cl)cc(NCCCCCCCCNc2cc(Cl)nc(N)n2)n1
inactive: [1] -2.3% | [2] -1.65% | [3] -7.35% | [4] -7.8% | [5] -3.95% | [6] -3.55%

CC(C)OC(=O)C(O)c1ccccc1 (stereo not drawn)
inactive: [1] 18.2% | [2] -17.1% | [3] -25.4% | [4] -50% | [5] -9.45% | [6] 8.2%

COc1cc2c(c3oc4c(O)cccc4c(=O)c13)CC(C(C)(O)CO)O2 (stereo not drawn)
inactive: [1] 24.2% | [2] -11.6% | [3] -23.4% | [4] -9.25% | [5] -42.8% | [6] -33.6%

O=c1/c(=C/c2ccccc2[N+](=O)[O-])sc2nc3ccccc3n12
inactive: [1] -16.6% | [2] -21.4% | [3] -25.9% | [4] -12.7% | [5] -21.9% | [6] -47.2%

CC(=O)NC1(NC(C)=O)C2CC(C1Cc1ccccc1)C(C)(C)C2C (stereo not drawn)
inactive: [1] 4.75% | [2] -14.7% | [3] -18.6% | [4] -11.6% | [5] -43.5% | [6] -38.5%

NCC(=O)c1ccc(CCC(=O)O)cc1
inactive: [1] 3.1% | [2] -0.25% | [3] -0.75% | [4] 0.25% | [5] 6.3% | [6] 2.6%

COC1OC(C)C(OC(=O)c2ccccc2)C(OC(=O)c2ccccc2)C1OC(=O)c1ccccc1 (stereo not drawn)
inactive: [1] 16.2% | [2] -3.45% | [3] 3.75% | [4] -23.6% | [5] 1.95% | [6] 12.7%

ClCCCCCNC1CCCCC1
inactive: [1] -1.2% | [2] -45.6% | [3] -4.3% | [4] -15.7% | [5] -17.2% | [6] -14.2%

COC(=O)C(=O)C(C(=O)C=C(C)C)C(=O)C(=O)Nc1ccc(C)cc1C (stereo not drawn)
inactive: [1] -4.9% | [2] -17.5% | [3] -3.55% | [4] 11.2% | [5] -18.6% | [6] -29.6%

COc1ccc(/C=N/N2CN(C(C)C(=O)O)B(NCCC(C)C)N=C2N)cc1OC (stereo not drawn)
inactive: [1] -0.5% | [2] -10.3% | [3] 20.9% | [4] 6.3% | [5] 29.2% | [6] -4.1%

O=C(CCl)NNC1=Nc2ccc(Cl)cc2SC1
inactive: [1] -2.2% | [2] -3.65% | [3] 8.55% | [4] 0.6% | [5] 5.8% | [6] 11.2%

Cc1ccc([N+](=O)[O-])cc1N
inactive: [1] 31% | [2] 25.4% | [3] 4.15% | [4] 23.2% | [5] 17.1% | [6] 14.7%

Cc1cccc(NC(=O)Nc2ccccc2F)n1
inactive: [1] -2.7% | [2] 5.65% | [3] -8.95% | [4] -26.9% | [5] -6.95% | [6] -12.1%

O=C(CSc1nnc(-c2ccc(N=Cc3ccc(Cl)cc3)cc2)o1)Nc1cccc([N+](=O)[O-])c1
inactive: [1] -1.95% | [2] -11.1% | [3] 3.85% | [4] 18.1% | [5] -40% | [6] 2.45%

N/N=C1\C(=O)N(C2CCCCCC2)C(=O)C1C(=O)NC1CCCCCC1 (stereo not drawn)
inactive: [1] -13.3% | [2] -32.6% | [3] -7.2% | [4] -68.7% | [5] -18.8% | [6] -26.2%

NC(=O)C(=CN1CC(=O)NC1=S)C(N)=O
inactive: [1] -23.3% | [2] -23.4% | [3] -2.4% | [4] 9.85% | [5] -9.05% | [6] 17.1%

COC(=O)c1ccccc1CC1Cc2ccc3c(c2C1=O)CCCC3 (stereo not drawn)
inactive: [1] -1.35% | [2] -65.7% | [3] -13.3% | [4] 5.4% | [5] 17.8% | [6] 3.3%

Cc1nnsc1C(=O)NCc1c(F)cccc1Cl
inactive: [1] 6.65% | [2] 15.6% | [3] 11% | [4] 25.4% | [5] 37.3% | [6] 28.8%

COC(=O)C1(C)C=C(Nc2ccccc2)C(=O)N1c1ccccc1 (stereo not drawn)
inactive: [1] -3.45% | [2] -19.8% | [3] 6.2% | [4] 21.8% | [5] 23.4% | [6] 2.25%

c1ccc(C2=NN(c3ccccc3)CC2)cc1
inactive: [1] -8.3% | [2] -3.15% | [3] 0.4% | [4] 9.25% | [5] 9.35% | [6] 2.05%

COC(=O)CCc1ccco1
inactive: [1] 10.6% | [2] -10% | [3] 3.4% | [4] 2.5% | [5] 6.95% | [6] 12.7%

CC(=O)Nc1snc(C)c1[N+](=O)[O-]
inactive: [1] -4.55% | [2] -0.1% | [3] 6.75% | [4] -8.2% | [5] -2.9% | [6] 0.55%

CSc1ncc(C(N)=O)c(N)n1
inactive: [1] -2.05% and 12% | [2] 3.5% and -12.9% | [3] -3.35% and -9.65% | [4] -38% and -12.4% | [5] -6.7% and -12.6% | [6] 2.45% and 13.2%
